Calls of active or inactive are those of the source.

One experiment addresses Albumin (Bos taurus) (UniProt P02769). The experiment in a line: compounds binding labelled BSA control protein – biochemical, small-molecule microarray, Alexa647 label, 635/667 nm fluorescence, artefact control for SMM control protein annotation, profiling panel (AID 1118).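 Note: score merges 667 nm emission intensity and signal-to-noise per printed compound spot.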 The settings on record: BSA-A647 binding, fluorescence 635 nm, higher = more signal.
Experiment [1] is described as follows: probe aXIP binding to arrayed compounds – biochemical, NeuroSMM set, 635/667 nm fluorescence, primary screen (AID 1119).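 Note: probe is the protein aXip251-270 applied at 1 µg/mL to compound-printed slides; binding of probe to printed compounds measured as 667 nm fluorescence plus signal to noise.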 The settings on record: small-molecule microarray, higher = more signal, called active from +8 up or from −8 down.
Experiment [2] is described as follows: probe aNOTCH3 binding on compound microarray – biochemical, small-molecule microarray, 635/667 nm fluorescence, primary screen (AID 1120).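 Note: probe is a biotin-tagged antibody raised against NOTCH3 rather than NOTCH3 protein; score merges spot fluorescence near 667 nm with spot signal to noise.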 The settings on record: higher = more signal.
The nature of experiment [3]: probe aNOTCH2 binding on compound microarray – biochemical, small-molecule microarray, 635/667 nm fluorescence, primary screen (AID 1121).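 Note: score merges feature fluorescence read at 667 nm with its signal to noise.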 The settings on record: higher = more signal.
The target in experiment [4] is Carbonic anhydrase 2 (Homo sapiens) (UniProt P00918). The experiment in a line: compounds binding carbonic anhydrase 2 – biochemical, small-molecule microarray, Alexa647-labelled CAII, profiling panel (AID 1122). The settings on record: CAII-A647 binding fluorescence, higher = more signal.
The nature of experiment [5]: COS7 lysate on small-molecule microarray, probe aHis, 635 nm (AID 1123).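 Note: z-score combines 667nm fluorescence intensity with signal-to-noise per printed compound spot.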 The settings on record: COS7 cell lysate, fluorescence, higher = more signal.
A short description of experiment [6]: probe aLAP1 signal on lysate-treated microarray – cell lysate, small-molecule microarray, COS7 lysate, primary screen (AID 1124).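 Note: lysate comes from COS7 cells expressing LAP1 and is applied at 0.3 µg/mL; score merges spot fluorescence near 667 nm with signal-to-noise over triplicate slides.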 The settings on record: probe aLAP1, fluorescence, higher = more signal.
The test system of the next experiment is Sam68 (KHDRBS1). The experiment in a line: compounds binding KHDRBS1 protein – biochemical, small-molecule microarray, 635 nm fluorescence, primary screen (AID 1125).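 Note: score merges 667 nm channel intensity with signal to noise over triplicate slides.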 The settings on record: higher = more signal.
The test system of experiment [7] is Chordin-like protein 2 (CHRDL2). The experiment in a line: compounds binding chordin-like 2 – biochemical, small-molecule microarray, 635 nm fluorescence, primary screen (AID 1126).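 Note: printed compound slides probed with Chrdl2 protein at 4 µg/mL for 1 h at 4 C; score merges 667 nm emission intensity with signal to noise over three replicate slides.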 The settings on record: fluorescence 635 nm, higher = more signal.
The target of experiment [8] is Concanavalin-A (Canavalia ensiformis) (UniProt P02866). Briefly: compounds binding concanavalin A lectin – biochemical, small-molecule microarray, Alexa647 label, 635 nm, artefact control for SMM control protein annotation, primary screen (AID 1127).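 Note: z combines 667 nm emission intensity with signal-to-noise across three replicate slides.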 The settings on record: ConA-A647 binding fluorescence, higher = more signal.
Chain of Concanavalin-A (Canavalia ensiformis) (P02866 whole entry, looked up): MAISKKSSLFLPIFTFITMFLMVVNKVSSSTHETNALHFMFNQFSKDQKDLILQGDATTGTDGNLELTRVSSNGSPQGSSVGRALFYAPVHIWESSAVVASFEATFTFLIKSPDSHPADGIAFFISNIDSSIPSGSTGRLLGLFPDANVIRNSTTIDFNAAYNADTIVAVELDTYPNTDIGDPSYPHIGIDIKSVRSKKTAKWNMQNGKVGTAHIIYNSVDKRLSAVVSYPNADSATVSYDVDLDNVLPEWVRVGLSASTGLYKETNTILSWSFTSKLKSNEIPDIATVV

Chain of Albumin (Bos taurus) (P02769 whole entry, looked up): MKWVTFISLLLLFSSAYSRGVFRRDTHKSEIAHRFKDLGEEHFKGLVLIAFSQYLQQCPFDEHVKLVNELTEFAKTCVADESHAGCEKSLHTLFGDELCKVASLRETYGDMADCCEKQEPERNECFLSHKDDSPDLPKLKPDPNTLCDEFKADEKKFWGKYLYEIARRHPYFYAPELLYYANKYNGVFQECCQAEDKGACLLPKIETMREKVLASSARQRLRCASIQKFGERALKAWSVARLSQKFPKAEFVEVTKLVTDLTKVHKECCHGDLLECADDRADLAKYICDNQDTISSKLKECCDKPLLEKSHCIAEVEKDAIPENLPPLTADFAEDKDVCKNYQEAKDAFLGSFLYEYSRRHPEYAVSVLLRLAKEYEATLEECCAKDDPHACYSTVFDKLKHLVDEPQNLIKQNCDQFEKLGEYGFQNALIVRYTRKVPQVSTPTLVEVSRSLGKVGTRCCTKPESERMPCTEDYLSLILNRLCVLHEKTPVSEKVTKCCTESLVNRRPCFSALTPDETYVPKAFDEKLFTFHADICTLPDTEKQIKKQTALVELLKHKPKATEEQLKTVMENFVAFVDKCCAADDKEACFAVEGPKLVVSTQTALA

For `O=C1OCCC=C[C@H]2OC34C=CCN(c5ccc(Cl)cc5)C(=O)[C@H]3N(CCCCCO)C(=O)[C@@H]4C12` (stereo not given in full), the composite z-score with Albumin (Bos taurus) is 0.772; in experiment [2], -0.0663; in experiment [3] it was -0.0714; in [4] it was 0.873; in experiment [5], 0.848; in experiment [6] it was 0.281. The results for the composite z-score (with Sam68 (KHDRBS1); in experiment [7]; in experiment [8]) were 0.25, -0.27 and -1.21, respectively. For the same molecule, the composite Z-score in [1] was 0.728 (inactive).

For `Cc1ccc(F)cc1S(=O)(=O)N[C@@H]1CCN(Cc2ccc(Oc3ccccc3)cc2)C1`, the composite z-score with Albumin (Bos taurus) was -0.274; in experiment [2], 0.154; in experiment [3] it was -0.165; in experiment [4] it was 0.304; in [5] it was -0.13; in experiment [6] it was -0.305. Besides, the values for the composite z-score (in the experiment with Sam68 (KHDRBS1); in experiment [7]; in experiment [8]) were -0.68, 0.861 and -0.905, respectively. The composite Z-score in experiment [1] was -0.608 (inactive).

`CC(=O)NCCCC[C@@H]1NC(=O)[C@@H]2C[C@H](C(=O)O)[C@H](c3ccc(O)cc3)N2C1=O`: the composite z-score with Albumin (Bos taurus) was -0.757; in experiment [2], -0.594; in experiment [3], -0.1; in experiment [4] it was 0.658; in experiment [5] it was -0.0142; in experiment [6], -0.0574. For the same molecule, the composite z-score is -1.04 with Sam68 (KHDRBS1), -0.755 in experiment [7] and 0.092 in experiment [8]. Moreover, the composite Z-score in [1] was 1.77 (inactive).

Turning to `O=C1c2ccccc2[C@](Cc2ccccc2I)(C(=O)NCCN2CCOCC2)[C@H](c2ccc(CO)cc2)N1Cc1ccccc1`, the composite z-score with Albumin (Bos taurus) is 0.673; in [2], 0.533; in experiment [3], -0.0468; in [4], 0.377; in experiment [5], 1.28; in experiment [6] it was 0.369. Moreover, the figures for the composite z-score (with Sam68 (KHDRBS1); in [7]; in [8]) were 1.3, 0.286 and 1.12, respectively. Further, the composite Z-score in [1] was -0.52 (inactive).

`COc1ccc(NN2C(C(O)c3ccccn3)C=CC3C(=O)N(C4CCCCC4)C(=O)C32)cc1` (stereo not given): the composite z-score was found to be 0.907 with Albumin (Bos taurus); 0.263 in [2]; 0.0117 in experiment [3]; 0.7 in experiment [4]; 2.24 in experiment [5]; 0.969 in [6]. The composite z-score was 1.3 with Sam68 (KHDRBS1), -0.203 in experiment [7] and 1.14 in [8]. The composite Z-score in [1] is 0.0797 (inactive).

As to `C=CCNC(=O)[C@@H]1[C@H]2C(=O)O[C@H](c3ccccc3)[C@H](c3ccccc3)N2[C@H](c2ccccc2OCCO)[C@@]12C(=O)N(C(=O)OCCOC)c1ccc(C#CC3=CCCCC3)cc12`, the composite z-score is 0.706 with Albumin (Bos taurus); -0.0699 in [2]; -0.0664 in experiment [3]; 0.467 in experiment [4]; 1.76 in [5]; -0.218 in experiment [6]. For the same molecule, the composite z-score in the experiment with Sam68 (KHDRBS1) is 1.28; in [7] it was 0.741; in experiment [8], 1.12. In addition, the composite Z-score in [1] was 2.45 (inactive).

As to `C=C(CCCC)C(=O)CC[C@@H](OC(=O)c1cccnc1)c1ccccc1OCCO`, the composite z-score was -0.326 with Albumin (Bos taurus); 0.1 in experiment [2]; -0.0804 in [3]; 0.406 in experiment [4]; -0.256 in experiment [5]; 0.377 in [6]. In addition, the values for the composite z-score (in the experiment with Sam68 (KHDRBS1); in [7]; in experiment [8]) were 0.44, 0.515 and -1.51, respectively. Also, the composite Z-score in experiment [1] is 0.589 (inactive).

Turning to `COC(=O)[C@]1(CCS(=O)(=O)c2ccccc2)N=C(c2ccc(OCCCO)cc2)O[C@@H]1c1ccccc1CN=[N+]=[N-]`, the composite z-score with Albumin (Bos taurus) was -0.453; in experiment [2], 0.0357; in experiment [3] it was 0.062; in [4], 0.416; in experiment [5], 1.95; in experiment [6], 0.472. Also, the figures for the composite z-score (in the experiment on Sam68 (KHDRBS1); in experiment [7]; in experiment [8]) were 1.29, -0.0531 and 0.848, respectively. In [1], the composite Z-score was -0.139 (inactive).

For the molecule `CCOC(=O)C[C@H]1[C@H](OC(=O)c2ccc(-c3ccccc3)cc2)[C@@H](NC(=O)C2CCCCC2)c2cc(OCCCO)ccc2N1C(=O)c1ccccc1`, the composite z-score is 0.236 with Albumin (Bos taurus); 0.172 in [2]; -0.152 in [3]; 0.0455 in experiment [4]; 0.92 in experiment [5]; 0.0846 in experiment [6]. The composite z-score with Sam68 (KHDRBS1) is 0.957; in experiment [7], 0.372; in [8], 0.949. In [1], the composite Z-score was -0.6 (inactive).

On to `CN(C)CCCNC(=O)[C@@H]1c2ccccc2C(=O)N(Cc2ccc(OC(F)(F)F)cc2)[C@H]1c1ccc(CO)cc1`, for which the composite z-score is -0.298 with Albumin (Bos taurus); 0.0469 in experiment [2]; -0.115 in experiment [3]; 0.398 in experiment [4]; 1.4 in experiment [5]; 0.602 in experiment [6]. Moreover, the composite z-score in the experiment on Sam68 (KHDRBS1) came out at 1.26; in experiment [7], 0.151; in experiment [8], 0.675. Further, the composite Z-score in experiment [1] was 0.729 (inactive).

Consider `C[C@@H]1ON(c2ccc(C(=O)OC(C)(C)C)cc2)[C@H](c2ccc(Br)cc2)[C@H]1C(=O)N1C(=O)OC[C@H]1Cc1ccccc1`, for which the composite z-score with Albumin (Bos taurus) is 0.778; in experiment [2], 0.0773; in experiment [3], -0.0984; in [4] it was 0.235; in experiment [5], 1.86; in [6] it was 0.0865. Moreover, the results for the composite z-score (with Sam68 (KHDRBS1); in [7]; in [8]) were 1.28, 0.491 and 1.08, respectively. Further, in experiment [1], the composite Z-score is -0.359 (inactive).

As to `CC(C)OC(=O)CC(=O)CC(O)c1cccc(C#N)c1` (stereo not given), the composite z-score with Albumin (Bos taurus) is 0.586; in experiment [2], 0.178; in experiment [3], -0.022; in [4], 0.522; in experiment [5] it was 1.03; in experiment [6], 0.0279. The composite z-score is 1.35 with Sam68 (KHDRBS1), -0.591 in experiment [7] and 1.13 in experiment [8]. Further, the composite Z-score in [1] is 0.586 (inactive).

Regarding `COCC(=C=CC[C@H](O)c1ccc(OCCO)cc1)C[C@H](O)COCc1ccccc1`, the composite z-score in the experiment with Albumin (Bos taurus) is 0.589; in experiment [2], -0.123; in experiment [3], -0.14; in [4], 0.561; in [5], 1.07; in experiment [6], 0.476. The composite z-score in the experiment on Sam68 (KHDRBS1) came out at 0.703; in experiment [7] it was 0.538; in [8], 0.654. Also, the composite Z-score in [1] is 0.0082 (inactive).

As to `CC(=O)n1cc(C(O)C2C=CC3C(=O)N(Cc4ccccc4)C(=O)C3N2n2cnnc2)c2ccccc21` (stereo not given), the composite z-score was 0.136 with Albumin (Bos taurus); 0.0576 in [2]; -0.0304 in experiment [3]; 0.444 in [4]; 0.983 in experiment [5]; 0.281 in experiment [6]. In addition, the composite z-score with Sam68 (KHDRBS1) was -0.0572; in experiment [7] it was -0.243; in [8], 0.458. Moreover, the composite Z-score in experiment [1] is -0.213 (inactive).

`COc1cc2c(cc1OC)CN(C(=O)[C@@H]1[C@H]3C(=O)O[C@H](c4ccccc4)[C@H](c4ccccc4)N3[C@H](c3ccccc3OCCO)[C@@]13C(=O)Nc1ccc(C#CC4(O)CCCCCC4)cc13)CC2`: the composite z-score was 0.319 in the experiment with Albumin (Bos taurus); 0.0316 in experiment [2]; -0.0859 in experiment [3]; 0.527 in experiment [4]; 1.48 in experiment [5]; 0.829 in experiment [6]. Moreover, the composite z-score with Sam68 (KHDRBS1) turned out to be 1.3; in experiment [7], 0.334; in experiment [8] it was 1.13. Moreover, in experiment [1], the composite Z-score was 0.428 (inactive).

In the case of `COCCOC(=O)N1C(=O)[C@@]2(c3cc(C#Cc4ccc(OC)cc4)ccc31)[C@H](C(=O)N1CCCCCCC1)[C@H]1C(=O)O[C@H](c3ccccc3)[C@H](c3ccccc3)N1[C@@H]2c1ccc(O)cc1`, the composite z-score with Albumin (Bos taurus) was -0.617; in experiment [2], 0.807; in [3], 0.0137; in [4], 0.168; in experiment [5], 0.234; in experiment [6], 0.421. For the same molecule, the results for the composite z-score (with Sam68 (KHDRBS1); in [7]; in experiment [8]) were 1.15, 0.643 and 0.692, respectively. For the same molecule, the composite Z-score in [1] was 0.527 (inactive).
